From PubChem BioAssay (EPA / NIEHS)
The source made the active and inactive calls. How the source made its calls: active means hit-call score of the fitted dose curve at least 0.9, where 1 is the maximum; inactive means score below 0.9.

assay: BSK_BE3C_SRB: Viability Assessment in the BioMAP Diversity Plus: BE3C Assay (AID 2283028); conditions: primary human bronchial epithelial cells;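 on AC50: fitted both ways so AC50 may mark signal gain or loss versus DMSO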
Method: BSK_BE3C is a cell-based, multiplexed-readout assay that uses bronchial epithelial cell, a human lung primary cell, with measurements taken at 24 hours after chemical dosing in a 96-well plate.BSK_BE3C_SRB is an assay component measured in the BSK_BE3C assay. It measures 0.1% sulforhodamine related to cell death using Sulforhodamine staining technology.Data from the assay component BSK_BE3C_SRB was analyzed into 1 assay endpoint. This assay endpoint, BSK_BE3C_SRB, was analyzed with bidirectional fitting relative to DMSO as the negative control and baseline of activity. Using a type of viability reporter, gain or loss-of-signal activity can be used to understand changes in the signaling. Furthermore, this assay endpoint can be referred to as a primary readout, because this assay has produced multiple assay endpoints where this one serves a signaling function. To generalize the intended target to other relatable targets, this assay endpoint is annotated to the cell morphology intended target family, where the subfamily is cell conformation.
The levels of cell surface (or secreted, indicated by the prefix "s") biomarker endpoints were measured by ELISA. Overt cytotoxicity to cells in confluent adherent cultures (all systems other than the BT system) was assessed by measuring total protein levels using sulforhodamine B (SRB) staining in parallel cultures at the time of biomarker measurements, indicated as SRB endpoints. For proliferation assays for adherent cell types, individual cell types are cultured at sub-confluence and relative cell numbers quantified by SRB staining at time points optimized for each system (48 h: 3C and CASM3C systems; 72 h: BT and HDF3CGF systems; 96 h: SAg system). SRB was performed by staining cells with 0.1% SRB after fixation with 10% TCA and reading wells at 560 nm.Viability and proliferation of PBMC (T cells) was quantified by Alamar Blue reduction for the SAg and BT systems. For PBMC viability (referred to as PBMC Cytotoxicity within the assay endpoint names), cells were plated (75,000/well in a 96-well plate) and then chemical samples added for 1 h before addition of activators, SEB and TSST-1 (20 ng/mL final concentration each). Cells were incubated for 90 h. Then, Alamar Blue (20 uL/well) (Invitrogen, Cat DAL1100) was added for 6 h, and the plates were read with a fluorescence microplate reader at 546/580 nm (excitation/emission). For PBMC proliferation, cells were plated and activated as above but incubated for only 16 h prior to addition of Alamar Blue. Plates were read after 6 h.

Structure (SMILES) | outcome | AC50
Cc1ccc(C(C)C)c(O)c1 | inactive | –
Cc1ccccc1Cl | inactive | –
Cc1cc(NC(=O)C(=O)O)cc(C)c1Oc1ccc(O)c2c1CCC2 | inactive | –
C[C@]12C=CC(=O)C=C1CC[C@@H]1[C@@H]2C(=O)C[C@@]2(C)[C@H]1CC[C@]2(O)C(=O)CO | inactive | –
Cc1c(C(=O)O)c(O)cc2c1C(=O)c1c(O)c([C@@H]3O[C@H](CO)[C@@H](O)[C@H](O)[C@H]3O)c(O)c(O)c1C2=O | inactive | –
OC[C@@H](O)[C@@H](O)[C@H](O)[C@H](O)CO | inactive | –
CCOC(=O)CCC(=O)OCC | inactive | –
CCCCN(CCCC)CCCC | inactive | –
CCOC(=O)C(C)(C)Oc1ccc(Cl)cc1 | inactive | –
COc1cc(-c2nc(NC(=O)c3cc4cc(C)cc(C)c4n3CC(=O)O)sc2CCC2CCCCC2)c(OC)cc1Cl | – | 3.12 µM (active)
CN1CCN(Cc2cc(-c3ccc4[nH]c(=O)oc4c3)co2)[C@@H](c2ccc(F)cc2)C1 | inactive | –
CCCCCCOCCO | inactive | –
COc1ccc(S(=O)(=O)N2C(=O)[C@@](c3ccccc3OC)(N3C[C@H](O)C[C@H]3C(=O)N(C)C)c3cc(Cl)ccc32)c(OC)c1 | inactive | –
O=C(O)Cc1ccccc1Nc1c(Cl)cccc1Cl | inactive | –
CC(C)c1ccc(C(=O)N=C(N)N)cc1S(C)(=O)=O | inactive | –
NC(=O)Cn1c(=O)cc(CCN2CCN(c3nccc4sccc34)CC2)c2ccc(F)cc21 | inactive | –
CC1(C)CC(N=C=O)CC(C)(CN=C=O)C1 (stereo not given) | inactive | –
COC(=O)c1ccc(O)cc1 | inactive | –
CC(CO)OC(C)CO (stereo not given) (tested in a mixture with another compound) | inactive | –
CCOc1ccc2c(c1)C(C)=CC(C)(C)N2 | inactive | –

Structure (SMILES) | outcome | AC50
CCCCCCCCCCCCCCCCCC(=O)O | inactive | –
NCC1(Cc2noc(=O)[nH]2)CCCCC1 | inactive | –
CCCc1cc(=O)[nH]c(=S)[nH]1 | inactive | –
Cc1ccc2ncccc2c1 | inactive | –
CN[C@H]1CC[C@@H](c2ccc(Cl)c(Cl)c2)c2ccc(S(N)(=O)=O)cc21 | – | 34 µM (active)
CC=Cc1ccc(O)c(OC)c1 | inactive | –
COc1ccc(C)cc1N | inactive | –
CCCCc1ccc2c(n1)[C@@H](c1ccc(OC)cc1C[C@H](C)C(=O)O)[C@H](C(=O)O)[C@H]2c1ccc2c(c1)OCO2 | inactive | –
NCCO | inactive | –
CCCCOC(=O)CCCCCCCCC(=O)OCCCC | inactive | –
COc1ccc2c(c1)c(CC(=O)O)c(C)n2C(=O)c1ccc(Cl)cc1 | inactive | –
CCc1c(C(=O)NN2CCCCC2)nn(-c2ccc(Cl)cc2Cl)c1-c1ccc(Br)cc1 | inactive | –
c1cc(-c2ccncc2)ccn1 | inactive | –
Oc1ccc2c(c1)OC[C@@H](N1CCC(O)(c3ccc(F)cc3)CC1)[C@H]2O | inactive | –
O=C(O)CCCCC(=O)O | inactive | –
CC(=O)C(C)=CC1C(C)=CCCC1(C)C (stereo not given) | inactive | –
CN1CCCC1=O | inactive | –
Cc1nc(-c2ccc3c(c2)CCN(CCC2CCC(NC(=O)/C=C/c4ccc(F)cc4)CC2)CC3)no1 (stereo not given) | inactive | –
C1CCC(SSC2CCCCC2)CC1 | inactive | –
CC(=O)Oc1ccccc1C(=O)O | inactive | –
